Experimental findings from PubChem BioAssay (NCATS) are described below.

What all share (assay): qHTS profiling for inhibitors of Plasmodium falciparum proliferation (AID 504749); further: nearly all actives have a fitted effect of over 60% in size
What all share (details): P. falciparum in erythrocytes, SYBR Green DNA, 72 h; series mostly up to 28.7 µM
For orientation: qHTS replaces the single test concentration by a dilution series.

For one test, the system named is CP250. The gist of the method: (§1)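 Each compound contacts P. falciparum-infected red blood cells for 72 h at 37 C; lysis buffer (Tris, EDTA, saponin, Triton X, SYBR Green I) is added and fluorescence measured next morning; values normalized to controls.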
Another test relates to CP252. The essentials: as §1
Another test deals with CP256. The essentials: as §1
Another test deals with CP260. The essentials:
as §1

The subject of a further test is CP262. The essentials: as §1
The next test deals with CP265. The essentials:
as §1

In the next test the test system is CP266. The essentials:
as §1

The test system of the next test is CP268. The gist of the method:
as §1

A further test concerns CP269. The gist of the method: as §1
The subject of a further test is CP286. The essentials:
as §1

Another test concerns CP291. The essentials: as §1
A further test has as its system CP305. The essentials: as §1
A further test relates to CP315. The essentials:
as §1

The test system of another test is CP325. The essentials:
as §1

The test system of the next test is CP329. The essentials: as §1
The test system of the next test is CP335. The gist of the method: as §1
The subject of the next test is DFO2036. The essentials:
as §1

Another test concerns DIV14. The gist of the method: as §1
The next test deals with CP247. The gist of the method: as §1
The subject of a further test is CP297. The essentials:
as §1

Results filed as inconclusive are left out. Active and inactive are the calls of the source. The call rests on the fitted dose curve; in most records, active means well fitted inhibition curve with a large enough effect; inconclusive means small, poorly fitted or top-dose-only effect; inactive means flat fitted curve, though single readings scatter.
Potency means the concentration at half of the fitted maximal effect.

Take `CCCN1CCC[C@H](c2cccc(O)c2)C1`: the Potency entry with CP250, with CP252, in the test on CP256, with CP260, in the test on CP262 and with CP265 was “inactive” throughout. Further, the Potency result in the test on CP268, in the test on CP269, with CP286, in the test with CP291, in the test with CP305 and in the test on CP315 was “inactive” throughout. Further, the Potency entry with CP325, in the test with CP329, with CP335, in the test with DFO2036 and in the test with DIV14 was “inactive” throughout. For the same compound, in the test with CP266, the compound was called inactive.
Consider `CN1C2CCC1CC(OC(=O)c1cc(Cl)cc(Cl)c1)C2` (centres undefined), for which the Potency result in the test with CP247, with CP250, in the test with CP252, with CP256, in the test on CP260 and with CP262 was “inactive” throughout. In addition, the Potency entry in the test on CP265, in the test with CP268, with CP269, with CP286, in the test with CP291 and in the test with CP305 was “inactive” throughout. Besides, the Potency result in the test on CP315, in the test on CP325, with CP329, in the test with CP335 and with DFO2036 was “inactive” in each case. In addition, in the test with CP266, the call was inactive.
`NC1=NC(=O)N2CC12` (centres undefined): the Potency result in the test with CP250, with CP252, in the test with CP297, with CP315, with CP325 and in the test with CP329 was “inactive” throughout. In addition, the Potency entry in the test with DIV14 is “inactive”. The Potency in the test with CP260 is 10 µM (active). Moreover, the result in the test with CP266 was inactive.
On to `CCCCCCCCCC(CC)c1ccc(S(=O)(=O)O)cc1` (centres undefined), for which the Potency result in the test with CP247, with CP250, in the test with CP252, in the test on CP256, in the test with CP260 and with CP262 was “inactive” throughout. The Potency entry in the test with CP265, with CP268, in the test on CP269, in the test on CP286, in the test on CP291 and in the test with CP297 was “inactive” throughout. Besides, the Potency entry in the test on CP305, in the test on CP315, with CP325, in the test on CP329, in the test with CP335 and in the test with DFO2036 was “inactive” throughout. In the test on DIV14, the Potency result is “inactive”.
Consider `O=C(O)COc1ccccc1`, for which the Potency result in the test with CP247, in the test on CP250, with CP252, in the test with CP256, in the test with CP260 and in the test on CP262 was “inactive” each time. Further, the Potency entry in the test on CP265, with CP268, in the test on CP269, in the test with CP286, in the test with CP291 and in the test on CP297 was “inactive” throughout. For the same compound, the Potency result with CP305, with CP315, in the test on CP325, with CP329, in the test on CP335 and in the test on DFO2036 was “inactive” in each case. Further, the Potency entry with DIV14 is “inactive”. Besides, in the test with CP266, the compound was called inactive.
On to `CN[C@@H]1C[C@@H](c2ccc(Cl)c(Cl)c2)c2ccccc21`, for which the Potency result in the test on CP250, in the test on CP297, in the test on CP315, in the test with CP325 and with CP329 was “inactive” in each case. Also, the Potency in the test on CP286 was 12.6 µM (active); in the test with DIV14, 5.36 µM (active).
As to `C[C@]12CCC(=O)C(O)=C1CC[C@@H]1[C@H]3CCC(=O)[C@@]3(C)CC[C@@H]12`, the Potency entry with CP247, in the test with CP252, in the test with CP260, in the test with CP262, with CP268 and in the test on CP269 was “inactive” throughout. Besides, the Potency result in the test on CP286, in the test on CP291, with CP297, with CP305, in the test with CP315 and in the test on CP325 was “inactive” each time. Besides, the Potency result in the test on CP329 and with CP335 was “inactive” throughout. In addition, the compound was classed as inactive in the test with CP266.
In the case of `Cc1cc(O)ccc1Cl`, the Potency entry in the test on CP247, in the test on CP250, with CP252, in the test on CP256, in the test with CP260 and in the test on CP262 was “inactive” in each case. In addition, the Potency entry in the test with CP265, with CP268, with CP269, in the test with CP286, with CP291 and in the test with CP297 was “inactive” throughout. In addition, the Potency result in the test on CP305, with CP315, with CP325, with CP329, in the test on CP335 and with DFO2036 was “inactive” in each case. The Potency entry with DIV14 is “inactive”. Besides, in the test on CP266, the compound was called inactive.
On to `CC(=O)OCC1=C(C(=O)O)N2C(=O)[C@@H](N)[C@@H]2SC1`, for which the Potency entry with CP260, in the test with CP262, in the test on CP268, in the test on CP269, in the test on CP286 and in the test on CP291 was “inactive” throughout. Moreover, the Potency result with CP297, in the test with CP305, in the test with CP315, in the test with CP325, with CP329 and with CP335 was “inactive” each time. The Potency result with DIV14 was “inactive”. The result in the test on CP266 was inactive.
Regarding `CN(C)[C@@H]1C(=O)C(C(N)=O)=C(O)[C@@]2(O)C(=O)C3=C(O)c4c(O)cccc4[C@@](C)(O)[C@H]3[C@H](O)[C@@H]12`, the Potency result in the test with CP247, with CP250, in the test on CP265, in the test with CP268, in the test with CP269 and in the test with CP291 was “inactive” each time. In addition, the Potency result in the test with CP305, in the test with CP315, in the test on CP325, with CP329 and with DIV14 was “inactive” each time. Besides, the outcome with CP266 was inactive.
Regarding `C1CCC(NC2CCCCC2)CC1`, the Potency result in the test with CP247, in the test with CP250, in the test on CP252, in the test with CP260, in the test with CP262 and in the test with CP265 was “inactive” in each case. Moreover, the Potency result in the test with CP268, in the test on CP269, in the test on CP286, with CP291, with CP297 and in the test on CP305 was “inactive” in each case. Besides, the Potency entry in the test on CP315, with CP325, with CP329, in the test with CP335, in the test on DFO2036 and with DIV14 was “inactive” each time. Moreover, the compound was classed as inactive in the test on CP266.
On to `COC(C)(C)CCCC(C)C/C=C/C(C)=C/C(=O)OC(C)C` (centres undefined), for which the Potency entry in the test with CP262, in the test on CP315 and in the test with DFO2036 was “inactive” throughout. In the test on CP265, the Potency was 11.2 µM (active).
Take `C=CCN1CC[C@]23CCCCC2[C@H]1Cc1ccc(O)cc13` (some centres undefined): the Potency result in the test with CP247, in the test with CP250, in the test with CP252, in the test on CP256, in the test with CP260 and in the test with CP262 was “inactive” each time. Further, the Potency result with CP265, in the test with CP268, in the test with CP269, with CP286, in the test with CP291 and in the test on CP297 was “inactive” throughout. In addition, the Potency entry in the test with CP305, in the test with CP315, in the test on CP325, with CP329, in the test with CP335 and in the test with DFO2036 was “inactive” in each case. In the test with DIV14, the Potency entry was “inactive”. For the same compound, the compound was called inactive with CP266.
For `CCCCc1ccc(C(=O)O)nc1`, the Potency result in the test with CP247, in the test on CP250, in the test with CP252, in the test with CP256, with CP260 and in the test with CP262 was “inactive” in each case. For the same compound, the Potency result in the test with CP265, in the test with CP268, in the test with CP269, in the test with CP286, in the test on CP291 and in the test on CP297 was “inactive” in each case. Also, the Potency result with CP305, in the test with CP315, with CP325, in the test on CP329, in the test with CP335 and with DFO2036 was “inactive” in each case. Moreover, in the test with CP266, the result was inactive.
